Source: PubChem BioAssay (NCATS)
Results filed as inconclusive are left out. Calls of active or inactive are those of the source. Calls follow the shape of the dose curve; as a rule, active = well fitted curve in the direction sought with a large enough effect; inconclusive = small, poorly fitted or top-dose-only effect, or another doubt; inactive = no such curve, though single readings can be large; an effect the other way counts as inactive or inconclusive.

Experiments:
NIH3T3 = assay: qHTS assay to identify novel small-molecules to repurpose for Merkel cell carcinoma treatment (AID 1296009); conditions: MCC and control cell lines, CellTiter-Glo viability, 72 h; at 44.8 µM (top of the series) unless noted; also: nearly all actives have a fitted effect of over 60% in size
Method in brief: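 Cells were treated for 72 hr at 37 degree celsius with compounds in 8- or 11-point dose response. Viability was read by CellTiter-Glo luminescence, normalized to no-cell (cytotoxicity) and DMSO controls.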

C33A = assay: Primary qHTS to identify gynecologic anti-cancer compounds using libraries of approved drugs and bioactive compounds (AID 1345084); conditions: Gynecologic cancer cell panel viability, ATPlite luminescence, 48 h; series mostly up to 57.5 µM; also: nearly all actives have a fitted effect of over 55% in size
Method in brief: (§1)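 Five-concentration response, 48 h; readout is ATP-driven luciferase luminescence.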

CAOV3 = assay: as above; conditions: Gynecologic cancer cell panel viability, ATPlite luminescence, 48 h; series mostly up to 57.5 µM
Method in brief: as §1

CASKI = assay: as above; conditions: Gynecologic cancer cell panel viability, ATPlite luminescence, 48 h; series mostly up to 57.5 µM
Method in brief: as §1

Es-2 = assay: as above; conditions: Gynecologic cancer cell panel viability, ATPlite luminescence, 48 h; series mostly up to 57.5 µM
Method in brief: as §1

HeLa = assay: as above; conditions: Gynecologic cancer cell panel viability, ATPlite luminescence, 48 h; series mostly up to 57.5 µM
Method in brief: as §1

Hek293T = assay: as above; conditions: Gynecologic cancer cell panel viability, ATPlite luminescence, 48 h, control line for the selectivity index; series mostly up to 57.5 µM
Method in brief: as §1

JEG-3 = assay: as above; conditions: Gynecologic cancer cell panel viability, ATPlite luminescence, 48 h; series mostly up to 57.5 µM
Method in brief: as §1

OV90 = assay: as above; conditions: Gynecologic cancer cell panel viability, ATPlite luminescence, 48 h; series mostly up to 57.5 µM
Method in brief: as §1

PA-1 = assay: as above; conditions: Gynecologic cancer cell panel viability, ATPlite luminescence, 48 h; series mostly up to 57.5 µM
Method in brief: as §1

SKOV3 = assay: as above; conditions: Gynecologic cancer cell panel viability, ATPlite luminescence, 48 h; series mostly up to 57.5 µM
Method in brief: as §1

Tov-21-G = assay: as above; conditions: Gynecologic cancer cell panel viability, ATPlite luminescence, 48 h; series mostly up to 57.5 µM
Method in brief: as §1

Tov112D = assay: as above; conditions: Gynecologic cancer cell panel viability, ATPlite luminescence, 48 h; series mostly up to 57.5 µM
Method in brief: as §1

Measured: Potency

CC(=O)OC1C(C)C2C(OC3OC(CO)C(O)C(O)C3O)OC=C(C(=O)O)C2C1OC(=O)c1ccccc1 (configuration not stated)
inactive: NIH3T3 inactive [at 17.4 µM] | C33A | CAOV3 | CASKI | Es-2 | HeLa | Hek293T | JEG-3 | OV90 | PA-1 | SKOV3 | Tov-21-G | Tov112D

CCC(C)/C=C(C)/C=C/C(=O)C1CCC(O)C(C)(O)C1=O (configuration not stated)
inactive: all assays above

CN(C)CCC[C@]1(c2ccc(F)cc2)OCc2cc(C#N)ccc21
inactive: all assays above

CCCc1[nH]nc2c1C(c1cc(Cl)cc(Cl)c1O)C(C#N)=C(N)O2 (configuration not stated)
inactive: all assays above

Cc1ccc(Nc2nnc(-c3ccc([N+](=O)[O-])cc3)o2)cc1Cl
inactive: all assays above

CSCC1OC(n2cnc3c(=O)[nH]cnc32)C(O)C1O (configuration not stated)
inactive: all assays above

O=C(CCc1ccccc1)c1c(O)c([C@@H]2O[C@H](CO)[C@@H](O)[C@H](O)[C@H]2O)c(O)c([C@@H]2O[C@H](CO)[C@@H](O)[C@H](O)[C@H]2O)c1O
inactive: NIH3T3 inactive [at 17.4 µM] | C33A | CAOV3 | CASKI | Es-2 | HeLa | Hek293T | JEG-3 | OV90 | PA-1 | SKOV3 | Tov-21-G | Tov112D

CC(C)[C@@H](C(=O)O)N1Cc2c(cc(O)c3c2O[C@]2(C3)[C@H](C)CCC3C(C)(C)[C@H](O)[C@H](O)C[C@@]32C)C1=O (some centres not stated)
inactive: NIH3T3 inactive [at 17.4 µM] | C33A | CAOV3 | CASKI | Es-2 | HeLa | Hek293T | JEG-3 | OV90 | PA-1 | SKOV3 | Tov-21-G | Tov112D

COc1ccc(OC2OC(CO[C@@H]3O[C@@H](C)[C@H](O)[C@@H](O)[C@H]3O)C(O)C(O)C2O)cc1OC (some centres not stated)
inactive: NIH3T3 inactive [at 17.4 µM] | C33A | CAOV3 | CASKI | Es-2 | HeLa | Hek293T | JEG-3 | OV90 | PA-1 | SKOV3 | Tov-21-G | Tov112D

CC(=O)NCC1CN(c2ccc(-c3ccc(CNCc4cn[nH]n4)cc3)c(F)c2)C(=O)O1 (configuration not stated)
inactive: all assays above

O=C(c1ccc(Cl)c([N+](=O)[O-])c1)N1CCN(c2ccccc2F)CC1
inactive: all assays above

CC1(C)CC2C(O)C3=C(CC(C)(O)C2C1)C(=O)OC3 (configuration not stated)
inactive: all assays above

COC(=O)C1=COC(O[C@@H]2O[C@H](CO)[C@@H](O)[C@H](O)[C@H]2O)C2C(C)C(=O)CC12 (some centres not stated)
inactive: all assays above

C/C(=C\CCC(C)C1CC(O)C2(C)C3CCC4C(C)(C)C(OC5OCC(O)C(O)C5O)CCC45CC35CC(O)C12C)C(=O)O (configuration not stated)
inactive: NIH3T3 inactive [at 17.4 µM] | C33A | CAOV3 | CASKI | Es-2 | HeLa | Hek293T | JEG-3 | OV90 | PA-1 | SKOV3 | Tov-21-G | Tov112D
